Test results reported in the antibiotic and cytotoxicity screens of Wong et al. (2023).
The campaign covered roughly 39,000 compounds. About 3,300 (8.5%) were called active. What follows is part of a selection rich in actives, with near analogues and random picks from the rest.

Each compound was assayed on HepG2 (assay: cytotoxicity call (relative viability < 0.9)). Settings: 10 µM.
For `O=C(C1=C[C@@H](c2ccc(Br)cc2)C[C@@H](OCc2ccc(CO)cc2)O1)N1CCN(Cc2ccccc2)CC1`, the cytotoxicity call was “inactive”.
With `C[C@H]1CN([C@@H](C)CO)C(=O)CCCn2nncc2CO[C@H]1CN(C)S(=O)(=O)c1ccc(Oc2ccccc2)nc1` the cytotoxicity call was “inactive”.
For `COc1ccc(NC(=O)Nc2ccc3c(c2)C(=O)N([C@H](C)CO)C[C@H](C)[C@@H](CN(C)S(=O)(=O)c2ccc(C)cc2)OCCCC[C@@H](C)O3)cc1`, the cytotoxicity call was “inactive”.
With `COc1ccc(COC[C@]23NC(=S)N[C@H](c4ccccc4O2)[C@H]3CO[Si](C)(C)C(C)(C)C)cc1` the cytotoxicity call was “inactive”.
`COc1ccc(S(=O)(=O)N(C)C[C@H]2OCCCC[C@H](C)Oc3ccc(NC(=O)Nc4ccc(C(F)(F)F)cc4)cc3C(=O)N([C@H](C)CO)C[C@H]2C)cc1` was tested, and the cytotoxicity call was “inactive”.
For `Cc1ccc(S(=O)(=O)Nc2ccc3c(c2)C(=O)N([C@H](C)CO)C[C@@H](C)[C@H](CN(C)Cc2ccc4c(c2)OCO4)OCCCC[C@@H](C)O3)cc1`, the cytotoxicity call was “inactive”.
With `COc1ccc2c3c([nH]c2c1)[C@H](CO)N(Cc1ccc(cc1)Cl)C[C@]13CCN(CC1)Cc1ccccc1` the cytotoxicity call was “active”.
For `CN(C)C(=O)C[C@H]1CC[C@H](NC(=O)C2CCOCC2)[C@H](CO)O1`, the cytotoxicity call was “inactive”.
With `C[C@@H]1CN([C@H](C)CO)C(=O)Cc2cc(NC(=O)Nc3ccc4c(c3)OCO4)ccc2O[C@@H]1CN(C)Cc1ccc(C(=O)Nc2ccccc2N)cc1` the cytotoxicity call was “active”.
`C[C@@H]1CCCCO[C@H](CN(C)C(=O)Nc2ccc(C(F)(F)F)cc2)[C@@H](C)CN([C@H](C)CO)C(=O)c2cc(NC(=O)CCCCCC(=O)Nc3ccccc3N)ccc2O1` was tested, and the cytotoxicity call was “inactive”.
In the case of `C[C@H](CO)N1C[C@H](C)[C@@H](CN(C)S(=O)(=O)c2cn(C)cn2)Oc2cc(C#Cc3ccccc3)ccc2S1(=O)=O`, the cytotoxicity call is reported as “inactive”.
In the case of `C[C@H](CO)N1C[C@H](C)[C@@H](CN(C)CC2CC2)OCCCC[C@H](C)Oc2ccc(NC(=O)Nc3ccc(C(F)(F)F)cc3)cc2C1=O`, the cytotoxicity call is reported as “inactive”.
For `C[C@@H]1CN([C@@H](C)CO)C(=O)c2cccc(NC(=O)c3ccc(-c4nccs4)cc3)c2O[C@@H]1CN(C)C(=O)Nc1ccc2c(c1)OCO2`, the cytotoxicity call was “inactive”.
`CC(C)N1C[C@@H](CNCc2ccc(Oc3ccccc3)cc2)Oc2c(NC(=O)c3ccncc3)cccc2C1=O` was tested, and the cytotoxicity call was “inactive”.
In the case of `CC(=O)O[C@@H](C)C[N+](C)(C)C`, the cytotoxicity call is reported as “inactive”.
`C[C@@H]1CN([C@H](C)CO)C(=O)c2c(c3ccccc3n2C)-c2ccccc2CO[C@@H]1CN(C)CC1CCCCC1` was tested, and the cytotoxicity call was “inactive”.
`C[C@H](CO)N1C[C@H](C)[C@H](CN(C)Cc2ccc(Oc3ccccc3)cc2)Oc2ccc(NC(=O)Nc3ccc4c(c3)OCO4)cc2C1=O` was tested, and the cytotoxicity call was “inactive”.
In the case of `C[C@@H]1CN([C@@H](C)CO)C(=O)Cc2cc(NC(=O)Nc3cccc4ccccc34)ccc2O[C@H]1CN(C)C(=O)NC1CCCCC1`, the cytotoxicity call is reported as “inactive”.
In the case of `COc1ccc(S(=O)(=O)N(C)C[C@@H]2Oc3ccc(NS(=O)(=O)c4ccc(C)cc4)cc3CC(=O)N([C@H](C)CO)C[C@@H]2C)cc1`, the cytotoxicity call is reported as “inactive”.
In the case of `Cc1ccc(S(=O)(=O)Nc2ccc3c(c2)C(=O)N([C@H](C)CO)C[C@H](C)[C@H](CN(C)Cc2ccc4c(c2)OCO4)OCCCC[C@H](C)O3)cc1`, the cytotoxicity call is reported as “active”.
With `O=C(CCCCCCC(=O)NO)NO` the cytotoxicity call was “inactive”.
In the case of `Cc1ccc(S(=O)(=O)Nc2ccc3c(c2)C(=O)N([C@@H](C)CO)C[C@H](C)[C@H](CN(C)C(=O)CCC(F)(F)F)OCCCC[C@@H](C)O3)cc1`, the cytotoxicity call is reported as “inactive”.
With `CC(C)NC(=O)Nc1ccc2c(c1)C(=O)N([C@@H](C)CO)C[C@H](C)[C@@H](CN(C)Cc1ccc(-c3ccccc3)cc1)O2` the cytotoxicity call was “inactive”.
For `COc1ccc(NC(=O)Nc2ccc3c(c2)CC(=O)N([C@H](C)CO)C[C@H](C)[C@H](CN(C)Cc2ccc(Cl)c(Cl)c2)O3)cc1`, the cytotoxicity call was “active”.
With `C=CC1=C(C(=O)O)N2C(=O)[C@@H](NC(=O)/C(=N\OCC(=O)O)c3csc(N)n3)[C@H]2SC1` the cytotoxicity call was “inactive”.
`C[C@H]1CN([C@@H](C)CO)C(=O)c2cc(NC(=O)Nc3cccc4ccccc34)ccc2O[C@@H]1CN(C)Cc1ccc(C(F)(F)F)cc1` was tested, and the cytotoxicity call was “inactive”.
`NCCc1cc2nc(-c3ccncc3)ccn2n1` was tested, and the cytotoxicity call was “inactive”.
With `C[C@H]1CN([C@@H](C)CO)C(=O)Cc2cc(NC(=O)Nc3ccc4c(c3)OCO4)ccc2O[C@@H]1CN(C)Cc1ccc(C(F)(F)F)cc1` the cytotoxicity call was “inactive”.
For `CS(=O)(=O)Nc1ccc2c(c1)[C@H]1C[C@@H](CC(=O)NCC3CC3)O[C@@H](CO)[C@H]1O2`, the cytotoxicity call was “inactive”.
`COc1ccc(S(=O)(=O)N(C)C[C@H]2OCCCC[C@H](C)Oc3ccc(NC(=O)Nc4cccc5ccccc45)cc3C(=O)N([C@@H](C)CO)C[C@H]2C)cc1` was tested, and the cytotoxicity call was “inactive”.
In the case of `COc1ccc(NC(=O)N2C[C@@H](O)COC[C@@H]3O[C@@H](CC(=O)NCc4ccccc4OC)CC[C@H]32)cc1`, the cytotoxicity call is reported as “inactive”.
In the case of `COc1ccc(CN(C)C[C@H]2Oc3c(NS(=O)(=O)c4cn(C)cn4)cccc3C(=O)N([C@H](C)CO)C[C@@H]2C)cc1`, the cytotoxicity call is reported as “inactive”.
`Cc1cc(=O)nc2[nH][nH]c(=S)n12` was tested, and the cytotoxicity call was “inactive”.
`C[C@@H]1CN([C@@H](C)CO)C(=O)c2cc(NC(=O)Nc3ccc4c(c3)OCO4)ccc2O[C@@H](C)CCCCO[C@H]1CN(C)Cc1ccc2c(c1)OCO2` was tested, and the cytotoxicity call was “inactive”.
With `C[C@H]1CN([C@@H](C)CO)C(=O)Cc2cc(NC(=O)Nc3cccc4ccccc34)ccc2O[C@H]1CN(C)S(=O)(=O)c1ccc(F)cc1` the cytotoxicity call was “inactive”.
`C[C@@H]1CN([C@@H](C)CO)C(=O)c2cc(NC(=O)Cn3cnnn3)ccc2O[C@H]1CN(C)S(=O)(=O)c1cn(C)cn1` was tested, and the cytotoxicity call was “inactive”.
For `C[C@@H]1CN([C@@H](C)CO)C(=O)c2cccc(NC(=O)c3ccncc3)c2O[C@H]1CN(C)S(=O)(=O)c1cccs1`, the cytotoxicity call was “inactive”.
With `C[C@@H]1CCCCO[C@H](CN(C)C)[C@H](C)CN([C@@H](C)CO)C(=O)c2cc(NC(=O)Nc3ccc(C(F)(F)F)cc3)ccc2O1` the cytotoxicity call was “active”.
For `C[C@H](CO)N1C[C@H](C)[C@H](CN(C)S(=O)(=O)c2ccc(F)cc2)Oc2ccc(NC(=O)Nc3cccc4ccccc34)cc2CC1=O`, the cytotoxicity call was “active”.
For `COc1cccc(-c2ccc3c(c2)O[C@H](CN(C)Cc2cncnc2)[C@@H](C)CN([C@H](C)CO)S3(=O)=O)c1`, the cytotoxicity call was “inactive”.
In the case of `COc1ccc2c(c1)C(=O)C(=O)N2`, the cytotoxicity call is reported as “inactive”.
With `C[C@@H]1CN([C@H](C)CO)C(=O)c2cccc(NS(=O)(=O)c3cccs3)c2O[C@@H]1CN(C)Cc1ccc(Cl)c(Cl)c1` the cytotoxicity call was “inactive”.
In the case of `C[C@@H]1CN([C@@H](C)CO)C(=O)Cc2cc(NS(=O)(=O)c3cccs3)ccc2O[C@@H]1CN(C)S(=O)(=O)c1cn(C)cn1`, the cytotoxicity call is reported as “inactive”.
`C[C@@H]1CCCCO[C@H](CN(C)CC2CCCCC2)[C@H](C)CN([C@H](C)CO)C(=O)c2cc(NS(=O)(=O)c3ccc(F)cc3)ccc2O1` was tested, and the cytotoxicity call was “inactive”.
With `CC(Cn1cnc2c(N)ncnc21)OCP(=O)(O)O` (stereo not drawn) the cytotoxicity call was “active”.
In the case of `CO[C@H]1CN(C)C(=O)c2cc(NS(=O)(=O)CC(F)(F)F)ccc2OC[C@@H](C)N(Cc2ccccn2)C[C@@H]1C`, the cytotoxicity call is reported as “inactive”.
In the case of `C[C@H](CO)N1C[C@H](C)[C@@H](CN(C)Cc2ccc(Oc3ccccc3)cc2)Oc2ccc(NS(=O)(=O)c3ccc(F)cc3)cc2CC1=O`, the cytotoxicity call is reported as “inactive”.
With `COc1cccc(S(=O)(=O)N[C@H]2CC[C@@H](CC(=O)NC3CCC3)O[C@H]2CO)c1` the cytotoxicity call was “inactive”.
`COc1ccc(NC(=O)N(C)C[C@H]2Oc3c(NC(=O)c4ccc(-c5nccs5)cc4)cccc3C(=O)N([C@H](C)CO)C[C@H]2C)cc1` was tested, and the cytotoxicity call was “inactive”.
With `COCCNC(=O)C[C@@H]1C[C@@H]2c3cc(NS(C)(=O)=O)ccc3O[C@@H]2[C@@H](CO)O1` the cytotoxicity call was “inactive”.
In the case of `C[C@@H]1CN([C@@H](C)CO)C(=O)c2cc(NC(=O)Nc3ccc4c(c3)OCO4)ccc2O[C@@H](C)CCCCO[C@@H]1CN(C)Cc1ccncc1`, the cytotoxicity call is reported as “inactive”.
In the case of `COc1ccc(S(=O)(=O)N(C)C[C@@H]2Oc3ccc(NS(=O)(=O)c4c(C)noc4C)cc3CC(=O)N([C@H](C)CO)C[C@@H]2C)cc1`, the cytotoxicity call is reported as “inactive”.
In the case of `COc1ccc(CN(C)C[C@H]2Oc3ccc(NC(=O)Nc4ccc(C(F)(F)F)cc4)cc3C(=O)N([C@@H](C)CO)C[C@H]2C)cc1`, the cytotoxicity call is reported as “active”.
In the case of `C[C@@H]1CCCCO[C@H](CN(C)Cc2ccc(Cl)c(Cl)c2)[C@@H](C)CN([C@@H](C)CO)C(=O)c2cc(NC(=O)CCC(F)(F)F)ccc2O1`, the cytotoxicity call is reported as “inactive”.
`C[C@@H]1CN([C@@H](C)CO)C(=O)c2cc(NC(=O)CCC(F)(F)F)ccc2O[C@@H](C)CCCCO[C@@H]1CN(C)Cc1ccc(C(F)(F)F)cc1` was tested, and the cytotoxicity call was “inactive”.
`COc1ccc(NC(=O)Nc2ccc3c(c2)C(=O)N([C@@H](C)CO)C[C@@H](C)[C@@H](CN(C)Cc2ccc(C(F)(F)F)cc2)O3)cc1` was tested, and the cytotoxicity call was “active”.
`COc1ccc(CN(C)C[C@@H]2Oc3ccc(NC(=O)Nc4cccc5ccccc45)cc3C(=O)N([C@H](C)CO)C[C@H]2C)cc1` was tested, and the cytotoxicity call was “inactive”.
In the case of `C[C@@H]1CN([C@H](C)CO)C(=O)c2cc(NC(=O)Nc3cccc4ccccc34)ccc2O[C@H]1CN(C)Cc1ccc(Oc2ccccc2)cc1`, the cytotoxicity call is reported as “active”.
With `CC[C@H](C)[C@H](N)C1=N[C@H](C(=O)N[C@@H](CC(C)C)C(=O)N[C@H](CCC(=O)O)C(=O)N[C@H](C(=O)N[C@H]2CCCCNC(=O)[C@H](CC(N)=O)NC(=O)[C@@H](CC(=O)O)NC(=O)[C@H](Cc3cnc[nH]3)NC(=O)[C@@H](Cc3ccccc3)NC(=O)[C@H]([C@@H](C)CC)NC(=O)[C@@H](CCCN)NC2=O)[C@@H](C)CC)CS1` the cytotoxicity call was “inactive”.
For `C[C@@H]1CN([C@@H](C)CO)C(=O)Cc2cc(NC(=O)C3CCCCC3)ccc2O[C@@H]1CN(C)Cc1ccc(C(F)(F)F)cc1`, the cytotoxicity call was “active”.
In the case of `C[C@H](CO)N1C[C@H](C)[C@H](CN(C)S(=O)(=O)c2cn(C)cn2)Oc2ccc(NC(=O)Nc3ccc4c(c3)OCO4)cc2C1=O`, the cytotoxicity call is reported as “inactive”.
In the case of `CCCN1C(C)=C(C(=O)OC)[C@@H](c2cccc([N+](=O)[O-])c2)C(C(=O)ON2CCC(c3ccccc3)(c3ccccc3)CC2)=C1C`, the cytotoxicity call is reported as “active”.
In the case of `Cc1ccc(S(=O)(=O)Nc2ccc3c(c2)C(=O)N([C@@H](C)CO)C[C@H](C)[C@H](CN(C)C(=O)Nc2c(C)noc2C)OCCCC[C@@H](C)O3)cc1`, the cytotoxicity call is reported as “inactive”.
